What all share (conditions): mRNA level, 48 h; actives raise or lower the signal
Read-out in test [1]: Tumor necrosis factor receptor superfamily member 6 (Homo sapiens) (UniProt P25445)
Briefly: LTEA_HepaRG_FAS: Life Technologies and Expression Analysis (LTEA) Assay for Fas cell surface death receptor (FAS) using HepaRG (AID 2283447). A digest of the protocol: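 FAS transcript level was measured by TaqMan qRT-PCR against three housekeeping genes after 48 h chemical exposure. Cells were HepaRG, 0.5% DMSO vehicle, with a top concentration of 100 uM and half-log dilutions over eight points, in duplicate.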

Read-out in test [2]: Cyclin D2 (CCND2), CCND2 (gene 894)
Briefly: LTEA_HepaRG_CCND2: Life Technologies and Expression Analysis (LTEA) Assay for Cyclin D2 (CCND2) using HepaRG (AID 2283449). In a few lines:
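CCND2 transcript levels, quantified by qRT-PCR and normalised to three housekeeping genes, were fitted bidirectionally against 0.5% DMSO. HepaRG cultures were dosed 48 h in duplicate with an 8-point half-log series up to 100 uM.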

Read-out in test [3]: flavin-containing dimethylaniline monooxygenases 3 (FMO3), FMO3 (gene 2328)
In words: LTEA_HepaRG_FMO3: Life Technologies and Expression Analysis (LTEA) Assay for flavin-containing dimethylaniline monooxygenases 3 (FMO3) using HepaRG (AID 2283453). A digest of the protocol: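 Eight-point concentration-response in serum-free HepaRG cultures (top 100 uM, 0.5% DMSO, 48 h). Read-out: FMO3 mRNA level normalized to three endogenous control genes, fitted bidirectionally versus vehicle.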

Read-out in test [4]: Cytochrome P450 (CYP1A1), CYP1A1 (gene 1543)
Briefly: LTEA_HepaRG_CYP1A1: Life Technologies and Expression Analysis (LTEA) Assay for Cytochrome P450 (CYP1A1) using HepaRG (AID 2283454). A digest of the protocol: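 Differentiated human HepaRG cells, after 48 h plating, exposed in duplicate for 48 h in serum-free induction medium to 8 half-log concentrations up to 100 uM in 0.5% DMSO. CYP1A1 mRNA by qRT-PCR, normalized to ACTB/GAPDH/POLR2A; bidirectional fit versus DMSO.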

Read-out in test [5]: CFLAR gene, CFLAR (gene 8837)
Briefly: LTEA_HepaRG_CFLAR: Life Technologies and Expression Analysis (LTEA) Assay for CFLAR gene using HepaRG (AID 2283455). In a few lines:
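Transcript level by qRT-PCR (normalized to ACTB, GAPDH and POLR2A) after 48 h chemical exposure of HepaRG cells, top concentration 100 uM with half-log steps, 0.5% DMSO vehicle, duplicates; fitted bidirectionally against DMSO baseline.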

Read-out in test [6]: Forkhead box O1 (FOXO1), FOXO1 (gene 2308)
Briefly: LTEA_HepaRG_FOXO1: Life Technologies and Expression Analysis (LTEA) Assay for Forkhead box O1 (FOXO1) using HepaRG (AID 2283456). A digest of the protocol: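 FOXO1 transcript quantified by qRT-PCR after 48 h chemical exposure (top 100 uM, half-log steps, 0.5% DMSO) of HepaRG cells, housekeeping-normalized (ACTB/GAPDH/POLR2A). Changes fitted in both directions relative to vehicle.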

Read-out in test [7]: growth arrest and DNA damage 45 (GADD45A), GADD45A (gene 1647)
Briefly: LTEA_HepaRG_GADD45A: Life Technologies and Expression Analysis (LTEA) Assay for growth arrest and DNA damage 45 (GADD45A) using HepaRG (AID 2283458). A digest of the protocol: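 HepaRG, 48 h exposure, 8 conc. (top 100 uM, half-log steps), 0.5% DMSO vehicle, duplicates. Read-out: qRT-PCR mRNA level, housekeeping-normalized (ACTB/GAPDH/POLR2A). Curves fit bidirectionally vs DMSO baseline.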

Read-out in test [8]: Forkhead box O3 (FOXO3), FOXO3 (gene 2309)
In words: LTEA_HepaRG_FOXO3: Life Technologies and Expression Analysis (LTEA) Assay for Forkhead box O3 (FOXO3) using HepaRG (AID 2283459). A digest of the protocol: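 FOXO3 transcript measured by qRT-PCR (normalized to ACTB, GAPDH, POLR2A) after 48 h exposure of HepaRG cells in serum-free induction medium. Duplicates, eight half-log concentrations up to 100 uM, 0.5% DMSO; gain or loss fitted against DMSO.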

Read-out in test [9]: ABC Transporter (ABCB1), ABCB1 (gene 5243)
Briefly: LTEA_HepaRG_ABCB1: Life Technologies and Expression Analysis (LTEA) Assay for ABC Transporter (ABCB1) using HepaRG (AID 2283460). In a few lines: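 ABCB1 transcript level measured by TaqMan qRT-PCR against three housekeeping genes after 48 h chemical exposure of differentiated HepaRG cells. Top concentration 100 uM, half-log steps, eight points, 0.5% DMSO vehicle; bidirectional fit relative to DMSO.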

Read-out in test [10]: growth arrest and DNA damage 45 (GADD45B), GADD45B (gene 4616)
Briefly: LTEA_HepaRG_GADD45B: Life Technologies and Expression Analysis (LTEA) Assay for growth arrest and DNA damage 45 (GADD45B) using HepaRG (AID 2283461). In a few lines: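 Differentiated human HepaRG cells in serum-free induction medium exposed 48 h in duplicate to eight concentrations, top 100 uM, half-log steps, 0.5% DMSO. GADD45B mRNA by TaqMan qRT-PCR, normalized to ACTB, GAPDH, POLR2A; bidirectional fit versus DMSO.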

Read-out in test [11]: ABC Transporter (ABCC3), ABCC3 (gene 8714)
Briefly: LTEA_HepaRG_ABCC3: Life Technologies and Expression Analysis (LTEA) Assay for ABC Transporter (ABCC3) using HepaRG (AID 2283462). A digest of the protocol: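 Differentiated human HepaRG cells exposed 48 h in serum-free induction medium, 0.5% DMSO vehicle, 8-point half-log series to 100 uM in duplicate. ABCC3 mRNA by qRT-PCR, normalised to ACTB, GAPDH, POLR2A; bidirectional fit vs DMSO.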

Read-out in test [12]: ABC Transporter (ABCB11), ABCB11 (gene 8647)
In words: LTEA_HepaRG_ABCB11: Life Technologies and Expression Analysis (LTEA) Assay for ABC Transporter (ABCB11) using HepaRG (AID 2283463). A digest of the protocol:
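ABCB11 transcript levels quantified by TaqMan qRT-PCR against three housekeeping genes after 48 h chemical exposure of HepaRG cultures. Concentrations up to 100 uM in half-log steps, 0.5% DMSO vehicle; both induction and suppression scored.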

Read-out in test [13]: ABC Transporter (ABCC2), ABCC2 (gene 1244)
In words: LTEA_HepaRG_ABCC2: Life Technologies and Expression Analysis (LTEA) Assay for ABC Transporter (ABCC2) using HepaRG (AID 2283464). In a few lines:
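Differentiated HepaRG cells in serum-free induction medium exposed 48 h to eight half-log concentrations up to 100 uM, 0.5% DMSO, in duplicate. ABCC2 mRNA measured by qRT-PCR (TaqMan, Fluidigm), normalized to ACTB, GAPDH and POLR2A. Fitted in both directions against DMSO.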

Read-out in test [14]: Broad substrate specificity ATP-binding cassette transporter ABCG2 (Homo sapiens) (UniProt Q9UNQ0)
Briefly: LTEA_HepaRG_ABCG2: Life Technologies and Expression Analysis (LTEA) Assay for ABC Transporter (ABCG2) using HepaRG (AID 2283465). In a few lines: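 ABCG2 transcript was quantified by TaqMan qRT-PCR against three housekeeping genes in HepaRG cells. Cells were treated in duplicate for 48 h across an 8-point half-log series up to 100 uM, with 0.5% DMSO vehicle. Gain or loss versus DMSO was fit.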

Read-out in test [15]: ATP-citrate lyase (ACLY), ACLY (gene 47)
In words: LTEA_HepaRG_ACLY: Life Technologies and Expression Analysis (LTEA) Assay for ATP-citrate lyase (ACLY) using HepaRG (AID 2283466). In a few lines: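 ACLY mRNA quantified by qRT-PCR on Fluidigm arrays against three housekeeping genes, after 48 h chemical treatment of HepaRG cells (top concentration 100 uM, half-log steps, 0.5% DMSO vehicle). Up- or down-regulation fitted relative to DMSO.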

Read-out in test [16]: Peroxisomal acyl-coenzyme A oxidase 1 (ACOX1) gene, ACOX1 (gene 51)
In words: LTEA_HepaRG_ACOX1: Life Technologies and Expression Analysis (LTEA) Assay for Peroxisomal acyl-coenzyme A oxidase 1 (ACOX1) gene using HepaRG (AID 2283467). A digest of the protocol:
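ACOX1 transcript levels were quantified by TaqMan qRT-PCR against three housekeeping genes after 48 h chemical exposure of differentiated human HepaRG cells. Exposure used eight half-log steps topping at 100 uM, 0.5% DMSO vehicle, in duplicate. Bidirectional curve fits were made relative to DMSO.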

Read-out in test [17]: Alkaline Phosphatase, Placental (ALPP) gene, ALPP (gene 250)
In words: LTEA_HepaRG_ALPP: Life Technologies and Expression Analysis (LTEA) Assay for Alkaline Phosphatase, Placental (ALPP) gene using HepaRG (AID 2283468). A digest of the protocol:
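HepaRG cells plated 48 h, then exposed in duplicate for 48 h in serum-free induction medium to 8-point half-log series from 100 uM in 0.5% DMSO. ALPP mRNA by TaqMan qRT-PCR, normalized to ACTB/GAPDH/POLR2A; bidirectional fit versus DMSO.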

Read-out in test [18]: Bcl-2 (BAD) gene, BAD (gene 572)
In words: LTEA_HepaRG_BAD: Life Technologies and Expression Analysis (LTEA) Assay for Bcl-2 (BAD) gene using HepaRG (AID 2283469). A digest of the protocol:
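Read-out: qRT-PCR of BAD mRNA, normalized to three housekeeping genes. Human HepaRG cultures got 48 h chemical exposure in 0.5% DMSO, duplicate eight-point half-log series topping at 100 uM. Gain or loss of signal fitted versus DMSO vehicle.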

Read-out in test [19]: Bcl-2 (BAX) gene, BAX (gene 581)
Briefly: LTEA_HepaRG_BAX: Life Technologies and Expression Analysis (LTEA) Assay for Bcl-2 (BAX) gene using HepaRG (AID 2283470). A digest of the protocol:
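qRT-PCR read-out of BAX mRNA, normalized to three housekeeping genes, after 48 h chemical exposure of human HepaRG cells in serum-free induction medium; eight-point half-log series, top 100 uM, 0.5% DMSO vehicle; bidirectional fit versus DMSO.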

What is called AC50 is the concentration giving half of the maximal activity seen.

Active and inactive are the calls of the source. How the source made its calls: active means hit-call score of the fitted dose curve at least 0.9, where 1 is the maximum; inactive means score below 0.9.

Broad substrate specificity ATP-binding cassette transporter ABCG2 (Homo sapiens), sequence (Q9UNQ0 whole entry, looked up): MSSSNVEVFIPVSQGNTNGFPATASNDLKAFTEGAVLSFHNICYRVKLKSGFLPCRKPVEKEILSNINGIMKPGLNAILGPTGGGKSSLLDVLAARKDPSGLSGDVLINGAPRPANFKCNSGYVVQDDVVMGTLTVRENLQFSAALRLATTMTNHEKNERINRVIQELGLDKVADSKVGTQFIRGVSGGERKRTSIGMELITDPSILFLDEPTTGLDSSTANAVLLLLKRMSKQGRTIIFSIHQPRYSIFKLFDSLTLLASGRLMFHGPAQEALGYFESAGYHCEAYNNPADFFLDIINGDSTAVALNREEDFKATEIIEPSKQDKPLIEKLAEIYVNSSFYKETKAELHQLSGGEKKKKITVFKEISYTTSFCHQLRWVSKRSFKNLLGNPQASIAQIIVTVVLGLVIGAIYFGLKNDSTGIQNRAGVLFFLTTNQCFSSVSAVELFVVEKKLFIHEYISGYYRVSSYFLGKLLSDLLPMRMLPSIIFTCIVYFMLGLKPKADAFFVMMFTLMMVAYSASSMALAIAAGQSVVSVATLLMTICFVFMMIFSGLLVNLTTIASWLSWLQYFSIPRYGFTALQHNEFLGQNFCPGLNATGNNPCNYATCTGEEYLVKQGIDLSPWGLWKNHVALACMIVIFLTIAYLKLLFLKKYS

In the case of `CC(C)(OO)c1ccccc1`, the compound was called inactive in [1], in [2], in [3], in test [5], in test [6] and in test [7]. Further, the outcome in [8], in [9], in [10], in [11], in [12] and in test [13] was inactive. Moreover, the outcome in test [14], in test [15], in test [16], in test [17], in test [18] and in [19] was inactive. Further, in [4], the half-maximal activity concentration (AC50) is 65.7 µM (active).

On to `CN(C)N=O`, for which the call in test [1], in test [2], in test [3], in test [4], in test [5] and in test [6] was inactive. Moreover, the compound was called inactive in [7], in [8], in test [9], in test [10], in test [11] and in [12]. Moreover, the compound was called inactive in [13], in test [14], in test [15], in test [16], in test [17] and in test [18]. Moreover, the call in test [19] was inactive.

In the case of `CCC(C)(C)c1ccc(O)c(C(C)(C)CC)c1`, the compound was classed as inactive in test [1], in test [2], in [3], in [5], in test [6] and in test [7]. Further, the call in [8], in [9], in [10], in test [11], in test [12] and in [13] was inactive. For the same compound, the outcome in [14], in test [15], in test [16], in test [17], in test [18] and in [19] was inactive. Further, the concentration at half-maximal activity (AC50) in test [4] was 74 µM (active).

Take `ClCC(Cl)CCl`: the compound was called inactive in [1], in test [2], in [3], in [4], in [5] and in test [6]. In addition, the call in test [7], in [8], in test [9], in [10], in test [11] and in [12] was inactive. Further, the outcome in [13], in [14], in test [15], in test [16], in [17] and in test [18] was inactive. In addition, the AC50 in test [19] is 9.92 µM (active).

The record behind these values is PubChem BioAssay (EPA / NIEHS).
